Bioassay records (PubChem BioAssay)
TDP1 cell noCPT = qHTS for Inhibitors of human tyrosyl-DNA phosphodiesterase 1 (TDP1): qHTS in cells in absence of CPT. AID 686978, 2013. DT40 Tdp1-/- hTDP1 cells, no CPT, ATP luminescence, 48 h. Potency, µM (top dose mostly 46.2 µM), for the others: at the highest dose activity change, negative = growth inhibition, most hits filed as inhibitors. 420,000 tested, 15% active; further: potency means the concentration at half of the fitted maximal effect; nearly all actives have a fitted effect of over 55% in size
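No-CPT arm: Tdp1-/-;hTDP1 DT40 cells (400/well) plus compounds, incubated ≥48 hr at 37 °C. Readout CellTiter-Glo luminescence.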
TDP1 cell CPT = DT40-hTDP1 cell growth loss with CPT | AID 686979 | chicken DT40 Tdp1-/-;hTDP1 cells + 20 nM CPT, ATP luminescence, 48 h | 420,000 tested, 12% active | Potency, µM (doses to about 46.2 µM), for the others: top-dose activity change, negative = growth inhibition, usual class: inhibitors; further: potency means the concentration at half of the fitted maximal effect; nearly all actives have a fitted effect of over 55% in size
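Chicken DT40 Tdp1-/- cells complemented with human TDP1, 400 cells/well, exposed to compounds plus 20 nM camptothecin for at least 48 h at 37 C; viability read as ATP content by CellTiter-Glo luminescence.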
Gal4-VP16 FLuc = inhibits Gal4-VP16 luciferase reporter, ROR gamma counter-screen | Drosophila S2 Gal4-VP16 UAS-luciferase, luminescence, 20 h | Potency, µM (top dose mostly 53.6 µM), inactives show at the highest dose activity, negative = inhibition, most hits filed as inhibitors | 310,000 tested, 3.5% active;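 further: Gal4-VP16 expression switched on by copper sulfate through the metallothionein promoter; potency means the concentration at half of the fitted maximal effect; nearly all actives have a fitted effect of over 50% in size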
IL1B secr inh = inflammasome signaling inhibition, IL-1 beta readout | THP-1 LPS/ATP IL-1B secretion, AlphaLISA, 16 h; active compounds read low | activity change, % at 57.5 µM | 360,000 tested, 4.7% active | AID 743279; in the data active means activity change below about -50%; inconclusive means mostly about -30% to -49%
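Secreted IL-1B measured by AlphaLISA bead assay after 16 h compound exposure of THP-1 cells; compounds (final up to 57.5 uM) added 1 h before LPS (250 ng/mL) and ATP (1.25 mM) stimulation; lower signal means less secretion.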
RORg inh = inhibitors of mouse ROR gamma transcriptional activity; P51450; Drosophila S2 Gal4-RORgamma UAS-luciferase reporter, 20 h; Potency, µM (top dose mostly 53.6 µM), without a hit: at the top dose activity change, negative = inhibition, most hits filed as inhibitors; 310,000 tested, 5.4% active; further: potency means the concentration at half of the fitted maximal effect; nearly all actives have a fitted effect of over 60% in size
Target sequence (P51450 whole entry, looked up, the tested form may be a part): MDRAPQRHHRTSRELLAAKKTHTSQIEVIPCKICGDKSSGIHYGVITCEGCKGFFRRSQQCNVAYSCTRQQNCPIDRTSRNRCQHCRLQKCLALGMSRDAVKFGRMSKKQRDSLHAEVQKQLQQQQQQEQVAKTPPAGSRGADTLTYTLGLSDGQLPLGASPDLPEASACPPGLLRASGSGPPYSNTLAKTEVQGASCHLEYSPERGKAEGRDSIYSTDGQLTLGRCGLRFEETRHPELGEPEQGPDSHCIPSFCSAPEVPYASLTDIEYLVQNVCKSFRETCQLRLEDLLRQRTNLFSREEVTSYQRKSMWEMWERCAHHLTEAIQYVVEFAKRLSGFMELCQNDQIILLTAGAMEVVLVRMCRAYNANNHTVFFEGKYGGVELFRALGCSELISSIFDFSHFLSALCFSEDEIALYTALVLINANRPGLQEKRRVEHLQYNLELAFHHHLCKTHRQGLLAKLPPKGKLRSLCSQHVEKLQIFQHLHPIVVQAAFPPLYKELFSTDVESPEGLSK
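ROR gamma transcriptional activity was tracked as Gal4-UAS luciferase output in stably transfected Drosophila Schneider cells, with compound added 1 hr before 700 uM copper sulfate induction and a 20 hr ambient-temperature incubation.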
LDHA block = inhibitors of human lactate dehydrogenase A. P00338. purified LDHA, NADH/diaphorase-resazurin fluorescence; active compounds read low. activity change, % (values are at about 110 or 230 µM). 480,000 tested, 0.15% active; in the data active means activity change below about -30%; inconclusive means mostly about -25% to -30%;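 further: plate controls were DMSO wells for no effect and wells without enzyme for full effect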
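Human LDH5 (2 nM) was incubated with 0.06 mM NADH and 0.2 mM pyruvate for 5 min at room temperature in Tris pH 7.4. Remaining NADH was coupled through diaphorase/resazurin, and resorufin fluorescence was read at 0 and 20 min.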
* = called active by the depositor; [ ] = dose if it differs, or a comment. Compounds with a hit are over-represented: about 18% of the library has one in this group of screens. Unless noted, the call rests on the fitted dose curve; in most records, active means well fitted curve in the direction sought with a large enough effect; inconclusive means small, poorly fitted or top-dose-only effect, or another doubt; inactive means no such curve, though single readings can be large; an effect the other way counts as inactive or inconclusive. Unless noted, on the % scale 0 is the no-effect control and ±100 the full control effect.

For CSc1ccc(CCNC(=O)Cn2c(=O)c(=O)n(C)c3ccccc32)cc1 the results were LDHA block 9.
Screening CCN1C(=O)COc2ccc(-c3nc(NC(=O)c4ccccc4)sc3C)cc21 returned LDHA block 1.
Screening CCc1cccc2c(C=O)c[nH]c12 returned LDHA block 4.
Screening CCOc1cc(C(=O)O)cc(-c2ccccc2)c1OC returned LDHA block 1.
`O=C(NN1CCOCC1)c1ccn(COc2ccc(Br)cc2)n1` gave LDHA block -33*.
For CCc1ccccc1NC(=O)CC1CC2CCC1C2 (stereo unspecified) the results were LDHA block -3.
For Cc1cc(C)cc(C(=O)NCCC23CC4CC(CC(C4)C2)C3)c1 the results were LDHA block -19.
O=S(=O)(NCc1ccccn1)c1ccccc1 was read as TDP1 cell noCPT 17%, TDP1 cell CPT 10%, Gal4-VP16 FLuc -2%, IL1B secr inh 0, RORg inh -32% and LDHA block -3.
`O=C(COc1ccc(Nc2ccccc2)cc1)Nc1ccncc1` gave TDP1 cell noCPT 16µM*, TDP1 cell CPT inconclusive, IL1B secr inh inconclusive and LDHA block 8.
`CN(C)CCCN(Cc1cc2cc3c(cc2[nH]c1=O)OCO3)C(=S)Nc1cccc(Cl)c1` gave TDP1 cell noCPT 29µM*, TDP1 cell CPT inconclusive, Gal4-VP16 FLuc inconclusive, IL1B secr inh -102*, RORg inh 21% and LDHA block -4.
For CC(=O)Oc1ccccc1C(=O)C=Cc1cccc([N+](=O)[O-])c1 the results were TDP1 cell noCPT 21µM*, TDP1 cell CPT 10µM*, IL1B secr inh -101* and LDHA block -7.
`O=C(CN1C(=O)C(c2ccccc2)Oc2cccnc21)NCc1ccccc1F` (stereo unspecified) gave TDP1 cell noCPT inconclusive, TDP1 cell CPT 21µM*, Gal4-VP16 FLuc -6%, IL1B secr inh -12, RORg inh 13% and LDHA block -14.
For COc1cc(C(=O)NCCN2C(=O)S/C(=C\c3cccs3)C2=O)cc(OC)c1OC the results were TDP1 cell noCPT 16µM*, TDP1 cell CPT inconclusive, Gal4-VP16 FLuc 7%, IL1B secr inh -5, RORg inh 0% and LDHA block -2.
Screening COC(=O)C12C3CCC4C5C3C1C5(C(=O)OC)C42 (stereo unspecified) returned LDHA block 25.
Screening CCC(CC)NC(=O)NC(C)c1ccc(Br)cc1 (stereo unspecified) returned LDHA block -1.
For COc1cccc(NC(=O)C2CCCN(S(=O)(=O)c3cccc4nsnc34)C2)c1 (stereo unspecified) the results were TDP1 cell noCPT 16µM*, TDP1 cell CPT inconclusive, Gal4-VP16 FLuc -9%, IL1B secr inh -8, RORg inh 39% and LDHA block 0.
Screening COc1ccc(-c2cc(NC=O)c3ncc(-c4ccc(OC)c(OC)c4)n3c2)cc1OC returned TDP1 cell noCPT 4.1µM*, TDP1 cell CPT 5.2µM*, IL1B secr inh -62* and LDHA block 6.
Screening COc1ccc(OC)c(-c2nnc3n(CCc4ccccc4)c(=O)c4ccccc4n23)c1 returned TDP1 cell noCPT 16µM*, TDP1 cell CPT 8.2µM* and LDHA block -5.
For O=C(Nc1cccc(Cl)c1)C1CC(c2ccccc2)=NO1 (stereo unspecified) the results were LDHA block -2.
`CCOC(=O)COc1ccc2c(=O)c(Oc3ccc(C(=O)OCC)cc3)c(C)oc2c1` gave LDHA block -1.
Screening CC1=NC(Nc2nc(C)c3ccccc3n2)=NC(C)(C)C1 returned TDP1 cell noCPT 16µM*, TDP1 cell CPT 21µM*, Gal4-VP16 FLuc -6%, IL1B secr inh -100*, RORg inh -28% and LDHA block -2.
Screening COC(=O)N/N=C/c1ccc(OS(=O)(=O)c2ccc(C)cc2)c(OC)c1 returned TDP1 cell noCPT inconclusive, TDP1 cell CPT -19%, Gal4-VP16 FLuc -6%, IL1B secr inh -72*, RORg inh 37% and LDHA block -2.
For CCC1=Nc2cc(C(=O)NC3CCCC3)ccc2Sc2ccc(Cl)cc21 the results were TDP1 cell noCPT 0.92µM*, TDP1 cell CPT 0.92µM* and LDHA block -5.
CCN(CC)c1nc2c(c(=O)[nH]c(=O)n2C)n1CC(O)COc1ccc(C)cc1 (stereo unspecified) was read as LDHA block 2.
For COc1ccc(NC(=O)C2(C)CCN2Cc2ccc(C(C)C)cc2)cc1OC (stereo unspecified) the results were TDP1 cell noCPT 23µM*, TDP1 cell CPT 18µM*, IL1B secr inh 29 and LDHA block 6.
Cc1cccc(/C=N/NC(=O)c2c(-c3ccccc3)noc2C)c1O was read as TDP1 cell noCPT 2.9µM*, TDP1 cell CPT 18µM*, Gal4-VP16 FLuc 6.3µM*, IL1B secr inh 135, RORg inh 4µM* and LDHA block 0.
Screening COc1cc(/C=C2\CC/C(=C\c3cc(OC)c(O)c(OC)c3)C2=O)cc(OC)c1O returned TDP1 cell noCPT 5.8µM*, TDP1 cell CPT 6.5µM*, Gal4-VP16 FLuc inconclusive, IL1B secr inh -103*, RORg inh inconclusive and LDHA block 26.
CC1=NCCN1S(=O)(=O)c1c(C(C)C)cc(C(C)C)cc1C(C)C was read as TDP1 cell noCPT inconclusive, TDP1 cell CPT -19%, Gal4-VP16 FLuc inconclusive, IL1B secr inh -58*, RORg inh 7% and LDHA block -2.
Screening O=C(Nc1ccc(F)c(F)c1)c1ccc(S(=O)(=O)C2CCS(=O)(=O)C2)cc1 (stereo unspecified) returned LDHA block -5.
For CCOC(=O)C1CCN(C(=O)C(C)N(c2ccc(Oc3ccccc3)cc2)S(C)(=O)=O)CC1 (stereo unspecified) the results were TDP1 cell noCPT 9.2µM*, TDP1 cell CPT 12µM*, Gal4-VP16 FLuc 20µM*, IL1B secr inh 12, RORg inh -91% and LDHA block 1.
